Screening results (PubChem)
This excerpt belongs to a sample that is enriched for hits.
DUX4 inh = inhibitors of DUX4-driven ZSCAN4 reporter expression, primary screen, 293T cells, Gaussia and Italica luciferase; 293T-iDUX4 ZSCAN4-Gaussia luciferase reporter, 24 h; active compounds read low; activity change, negative = inhibition, % (test concentration not listed); actives 0.8% (n = 37,000);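 active means mean inhibition of at least 10% in the main channel, exceeding the control channel by a set limit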
Of the large screens only hits and unclear results are named; the others gave an inactive call.

COc1ccccc1NC(=O)N(C)C[C@@H]1OCc2ccccc2-c2c(n(C)c3ccccc23)C(=O)N([C@H](C)CO)C[C@H]1C	none
O=C(C[C@H]1C[C@@H]2c3cc(NC(=O)Cc4ccncc4)ccc3O[C@@H]2[C@H](CO)O1)NCc1ccc(-c2ccccc2)cc1	none
COc1ccc2c3c([nH]c2c1)[C@H](CO)N(Cc1ccc(Cl)cc1)CC31CCN(C(=O)CN(C)C)CC1	none
Cc1cccc(S(=O)(=O)N(C)C[C@H]2OCc3ccccc3-c3ccccc3C(=O)N([C@@H](C)CO)C[C@H]2C)c1	none
COc1ccccc1CNC(=O)C[C@@H]1C[C@@H]2c3cc(NC(=O)CN(C)C)ccc3O[C@@H]2[C@@H](CO)O1	none
C[C@@H]1CN([C@H](C)CO)C(=O)c2c(c3ccccc3n2C)-c2ccccc2CO[C@H]1CN(C)C(=O)Nc1ccccc1C(F)(F)F	none
COc1ccc2c3c(n(C)c2c1)[C@@H](CO)N(C(=O)CC1CC1)CC31CCN(Cc2ccncc2)CC1	none
C[C@@H]1CN([C@H](C)CO)C(=O)c2c(c3ccccc3n2C)-c2ccccc2CO[C@H]1CN(C)C(=O)c1cc(Cl)cc(Cl)c1	DUX4 inh -41
COc1cccc(CN2CC3(CCN(C)CC3)c3c([nH]c4cc(OC)ccc34)[C@@H]2CO)c1	none
COCC(=O)N1CCC2(CC1)CN(Cc1cccc(Cl)c1)[C@H](CO)c1[nH]c3cc(OC)ccc3c12	none
CN(C)CC(=O)Nc1ccc2c(c1)[C@H]1C[C@H](CC(=O)NCc3ccc(-c4ccccc4)cc3)O[C@@H](CO)[C@H]1O2	none
CC=Cc1ccc2n(c1=O)C[C@@H]1[C@@H](CO)[C@H](C(=O)NCC)N(CC3CCOCC3)[C@H]21 (mixture of isomers)	none
COc1ccc(CN2CC3(C2)CN(Cc2ccc4c(c2)OCO4)[C@H](CO)c2[nH]c4cc(OC)ccc4c23)cc1	DUX4 inh -58
CCCC(=O)N1CC2(C1)CN(C(=O)CC1CC1)[C@@H](CO)c1c2c2ccc(OC)cc2n1C	none
CCCNC(=O)N1CC2(CN(Cc3ccc(F)cc3)C2)c2c([nH]c3cc(OC)ccc23)[C@@H]1CO	DUX4 inh -37
COc1cccc(-c2ccc([C@H]3[C@H](CO)N(C(=O)C4CC4)C34CN(C(C)=O)C4)cc2)c1	none
COc1ccc2c3c(n(C)c2c1)[C@H](CO)N(C(=O)Cc1ccccn1)CC31CCN(Cc2ccccn2)CC1	none
CCNC(=O)c1cc2c(c(-c3cccc(-c4cccc(F)c4)c3)n1)[C@H](CCO)N([S@@](=O)C(C)(C)C)C2	none
O=C(C[C@@H]1C[C@H]2c3cc(NC(=O)Cc4ccncc4)ccc3O[C@H]2[C@@H](CO)O1)NCc1ccc(-c2ccccc2)cc1	DUX4 inh -31
Cc1ccccc1-c1ccc([C@H]2[C@@H](CO)N3CCCCN(Cc4cccnc4)C[C@H]23)cc1	none
C[C@@H]1CN([C@@H](C)CO)C(=O)c2c(c3ccccc3n2C)-c2ccccc2CO[C@@H]1CN(C)C(=O)Nc1cccc(Cl)c1Cl	DUX4 inh -35
CC(=O)N(C)C[C@@H]1OCc2ccccc2-c2c(n(C)c3ccccc23)C(=O)N([C@H](C)CO)C[C@@H]1C	none
O=C(C[C@H]1CC[C@@H]2[C@H](COC[C@H](O)CN2C(=O)c2ccccc2)O1)NC1Cc2ccccc2C1	none
CCCNC(=O)N1CC2(C1)CN(Cc1ccc(F)cc1)[C@@H](CO)c1[nH]c3cc(OC)ccc3c12	none
C[C@@H]1CN([C@H](C)CO)C(=O)c2c(c3ccccc3n2C)-c2ccccc2CO[C@@H]1CN(C)S(=O)(=O)CC(F)(F)F	none
CCCNC(=O)N1CC2(CCN(C)CC2)c2c(n(C)c3cc(OC)ccc23)[C@@H]1CO	none
OC[C@H]1[C@@H](c2ccc(C#Cc3ccccc3F)cc2)[C@@H]2CN(Cc3cncnc3)CCCCN12	none
C[C@H]1CN([C@@H](C)CO)C(=O)c2c(c3ccccc3n2C)-c2ccccc2CO[C@H]1CN(C)S(=O)(=O)CC(F)(F)F	none
C[C@@H]1COCc2cn(nn2)CC[C@@H](Cc2ccccc2)C(=O)N1	none
COc1ccc2c3c([nH]c2c1)[C@@H](CO)N(C(=O)c1ccccn1)CC31CCN(C(=O)C2CC2)CC1	none
COCC(=O)N1C[C@@H]2[C@H](c3ccccc31)[C@H](CO)N2C(=O)C1CCCC1	none
OC[C@@H]1[C@H](c2ccc(C#Cc3ccccc3F)cc2)[C@@H]2CN(CC3CCOCC3)CCCCN12	none
COC(=O)[C@@H]1[C@@H](CO)[C@@H]2Cn3c(ccc(-c4ccccc4)c3=O)[C@@H]2N1C(=O)CC1CC1	none
COc1ccc2c3c([nH]c2c1)[C@H](CO)N(Cc1ccccc1F)CC31CCN(S(C)(=O)=O)CC1	none
Cc1cccc(S(=O)(=O)N(C)C[C@H]2OCc3ccccc3-c3c(n(C)c4ccccc34)C(=O)N([C@H](C)CO)C[C@H]2C)c1	DUX4 inh -29
O=C(C[C@@H]1C[C@H]2c3cc(NC(=O)c4cccnc4)ccc3O[C@H]2[C@H](CO)O1)NCc1ccccn1	none
C[C@H](CO)N1C[C@H](C)[C@H](CN(C)S(=O)(=O)CC(F)(F)F)OCc2ccccc2-c2c(n(C)c3ccccc23)C1=O	DUX4 inh -33
C[C@@H]1CN([C@H](C)CO)C(=O)c2ccccc2-c2ccccc2CO[C@@H]1CN(C)S(=O)(=O)c1cccc(F)c1	none
O=C(C[C@H]1CC[C@H]2[C@@H](COC[C@@H](O)CN2Cc2ccccc2)O1)NCc1ccccc1Cl	none
